About 7,700 (2.3%) of roughly 330,000 compounds were called active. Roughly 26% stayed inconclusive and do not appear here. Calls follow the shape of the dose curve; as a rule, active = well fitted inhibition curve with a large enough effect; inconclusive = small, poorly fitted or top-dose-only effect, or effect the other way; inactive = flat fitted curve, though single readings scatter. Shown is part of a subset that was picked to be rich in actives.
Test: qHTS screen for small molecules that inhibit ELG1-dependent DNA repair in human embryonic kidney (HEK293T) cells expressing luciferase-tagged ELG1; also: nearly all actives have a fitted effect of over 55% in size
Settings: HEK293T ELG1-luciferase reporter, luminescence, 16 h, DNA damage induced by 5-fluorouridine; series mostly up to 46.1 µM; activity change, negative = inhibition: at the top concentration
Description: NIH Molecular Libraries Probe Production Network [MLPCN] NIH Chemical Genomics Center [NCGC] MLPCN Grant: 1 R03 MH092164-01 Assay Provider: Kyungjae Myung, NHGRI, NIH Keywords: MLPCN, qHTS, NCGC, genotoxicity, cancer Assay Overview: Cancer cells divide rapidly compared to normal cells in the body. During cell division, cancer cells need to duplicate their genome by DNA replication. The failure of genome duplication leads to cancer cells' death. Therefore, inhibitors of DNA replication could specifically kill cancer cells. Based on this concept, many chemotherapeutic agents were developed and have been used to treat cancer patients. However, there are a limited number of agents available in the clinical setting, and some of those that do exist have low efficacy and severe side effects. Therefore, if we can find the compounds that effectively block DNA replication either by directly damaging DNA or by inhibiting other cellular mechanisms, the options for cancer treatment will be broadened. With this in mind, we developed a quantitative high-throughput ELG1-luciferase reporter gene assay. Small molecules that specifically block ELG1 function in response to DNA damage can be identified by monitoring the suppression of luciferase activity. Since ELG1 defines a pathway for repairing DNA damage, agents blocking ELG1 function can be used to sensitize cancer cells to chemotherapeutic agents whose mechanism of action involves the induction of DNA damage.
Assay Protocol Summary: For genotoxicity screening, 2,000 cells in 4 uL/well were dispensed into white, solid-bottom 1536-well plates using a solenoid-based dispenser. Following transfer of 1 uL 5-Fluorouridine and 23 nL compound or DMSO vehicle by a pin tool, the plates were incubated 16 hr at 37 °C and 5% CO2. 5 ul ONE-Glo (Promega) was then added to each plate and following a 30 min incubation at room temperature, luciferase activity was quantified on a ViewLux CCD-based plate reader.
% is scaled to controls: 0 for no effect and ±100 for the full control effect; potency is read from the fitted curve at half-maximal effect.

Compound	activity change, negative = inhibition	Potency
Cc1noc(C)c1CSCC(=O)N(CCC(C)C)c1c(N)n(Cc2ccccc2)c(=O)[nH]c1=O	3.47% (inactive)	
COCCn1cnc2c1c(=O)n(Cc1ccc(Br)cc1)c(=O)n2Cc1ccccc1	-9.32% (inactive)	
Cc1ccc2nc(SCC(=O)Nc3cccc4ccccc34)nc(=O)n2c1	12.8% (inactive)	
CCCCNC(=O)c1ccccc1NC(=O)C1=C(C)OCCS1	1.59% (inactive)	
CN(C)C(=O)CCc1ccc2c3c([nH]c2c1)[C@]1(CCc2ccccc2)[C@@H](C(=O)N2CCCCC2)C[C@H](CC(=O)NCCC2=CCCCC2)C(=O)N1CC3	-29.9% (inactive)	
Cc1ccc2[nH]cc(CCNC(=O)C3CCCCC3)c2c1	-2.4% (inactive)	
NC(=O)c1cc(S(=O)(=O)NCCCc2ccco2)cs1	0.127% (inactive)	
O=C(c1cc(-c2ccc(Cl)s2)nc2ccccc12)N1CCOCC1	-3.24% (inactive)	
COc1ccc(NC(=O)c2cc3nc(-c4ccccc4)cc(C)n3n2)cc1OC		10.3 µM (active)
CCCNC(=O)c1c(N)n(-c2ccc(S(N)(=O)=O)cc2)c2nc3ccccc3nc12	6.21% (inactive)	
O=c1c2c(ncn1Cc1ccccc1)nc1n2CCC1	2.62% (inactive)	
C=CCCC(=O)Nc1nc(C)c(-c2csc(Nc3ccc(Cl)cc3)n2)s1		18.4 µM (active)
COc1ccc(OC)c(C(=O)c2ccc(Cl)cc2)c1	0% (inactive)	
COc1ccc(C(CNC(=O)c2ccc(NS(=O)(=O)c3ccc(F)c(C)c3)cc2)N(C)C)cc1 (stereo unspecified)	14.9% (inactive)	
Cc1ccc(S(=O)(=O)N2CCC(C(=O)OCC(=O)N(C)c3ccccc3)CC2)cc1C	-24.6% (inactive)	
CC(=O)Nc1nc(C)c(-c2csc(Nc3ccc(S(N)(=O)=O)cc3)n2)s1	-12.6% (inactive)	
COc1ccc(CCn2c(-c3ccco3)nc3nc4ccccc4nc32)cc1OC		4.61 µM (active)
O=c1ccc2cc(S(=O)(=O)Nc3ccccc3F)ccc2o1	3.06% (inactive)	
CC(C(=O)c1ccc(-c2ccccc2)cc1)[n+]1cccc(Br)c1 (stereo unspecified)	1.43% (inactive)	
CC(C)CCn1c(CN(C)Cc2ccccc2)nc2c1c(=O)n(C)c(=O)n2C		20.6 µM (active)
CCC1(CC)NC(=O)N(CC(=O)OCC(=O)c2cc(C)c(C)cc2C)C1=O	-0.913% (inactive)	
CC(=O)Nc1ccc(-c2csc(NC(=O)Nc3ccccc3)n2)cc1		7.3 µM (active)

Compound	activity change, negative = inhibition	Potency
COc1ccc(CNc2ncnc3ccccc23)cc1		2.59 µM (active)
COc1ccccc1-c1nnc2n1N=C(c1ccc(OC(F)F)c(OCC3CC3)c1)CS2	8.85% (inactive)	
Cc1cc(C)cc(NC(=O)CCN2C(=O)c3ccccc3C2=O)c1	-4.22% (inactive)	
Cc1cc(=O)[nH]c(SCC(=O)N2c3ccccc3CC2C)n1 (stereo unspecified)	11.9% (inactive)	
COc1cccc(-c2nc(CS(=O)(=O)CC(=O)NCCc3ccc(OC)c(OC)c3)c(C)o2)c1	-23.3% (inactive)	
COc1cc(OC)cc(-c2c(C#Cc3ccsc3)c3cc(-c4ccc(OC)cc4F)ccc3n2C)c1	20.3% (inactive)	
CCOC(=O)c1cccc(NC(=O)C2CCCN(S(=O)(=O)c3cnc[nH]3)C2)c1 (stereo unspecified)	-6.55% (inactive)	
COc1ccccc1C(=O)NCC(=O)NCCSc1ccc(Br)cc1	0.299% (inactive)	
CCn1ccnc1CN1CCCC(C(=O)c2ccc3c4c(cccc24)CC3)C1 (stereo unspecified)	8.93% (inactive)	
O=C(CCNC(=O)c1ccccc1Cl)NCc1ccco1	4.02% (inactive)	
COc1cc(NC(=O)C2=CC(c3ccc(C)cc3)=NS(=O)(=O)N2C)cc(OC)c1OC		13 µM (active)
Cc1cccc(NC(=O)c2cccc(S(=O)(=O)N3CCCC3)c2)n1	-4.45% (inactive)	
O=C(CSc1nccn1-c1cccc(F)c1)NC1CCCC1	4.69% (inactive)	
COc1ccc(NS(=O)(=O)c2cc(NC(=O)/C=C/c3cc(OC)c(OC)c(OC)c3)ccc2N2CCCCC2)cc1	13.2% (inactive)	
COc1cccc(CNC(=O)C2CCCN(S(=O)(=O)N3CC(C)CC(C)C3)C2)c1 (stereo unspecified)	7.78% (inactive)	
CC(=O)c1ccc(N2CCN(C(=O)c3ccc(Cl)c(S(=O)(=O)NC4CC4)c3)CC2)c(F)c1	-29.7% (inactive)	
Cc1cccc(N2CC(C(=O)Nc3ccccc3N3CCCC3)CC2=O)c1C (stereo unspecified)	-3.99% (inactive)	
CN(c1ccccc1)S(=O)(=O)c1ccc(Cl)c(C(=O)OCC(N)=O)c1	-2.61% (inactive)	
Cc1[nH]c2ccccc2c1C(=O)C(C)Sc1nnc(C2CC2)o1 (stereo unspecified)	8.65% (inactive)	
CCc1c(C)nc2c(-c3ccccc3)c(C)nn2c1Nc1ccc(NC(C)=O)cc1		16.4 µM (active)
O=C(NCC(c1ccco1)N1CCc2ccccc21)c1cccc(F)c1 (stereo unspecified)	-6.47% (inactive)	
CCn1c(=O)c2ccccc2n(CC(=O)N2CCCc3ccccc32)c1=O	-16.6% (inactive)	

Compound	activity change, negative = inhibition	Potency
CCCc1cc(=O)[nH]c(SCC(=O)Nc2ccc(C(=O)Nc3ccccc3OC)cc2)n1	4.86% (inactive)	
CCCN(Cc1cc2cccc(C)c2[nH]c1=O)S(C)(=O)=O	3.35% (inactive)	
CCN(c1ccccc1)S(=O)(=O)c1cccc(C(=O)NCc2ccccc2CN2CCOCC2)c1		11.6 µM (active)
CCCCCCC(=O)Nc1nc(C)c(-c2csc(Nc3cc(Cl)ccc3OC)n2)s1	-5.51% (inactive)	
Cc1ccc(N2C(=O)N3[C@@H]4c5ccccc5OC[C@@H]4[C@@H](c4ccccc4)[C@@]3(C)C2=O)cc1	-0.661% (inactive)	
Cc1ccc(NS(=O)(=O)c2ccc3c(c2)n(C)c(=O)c(=O)n3C)c(C)c1	-5.16% (inactive)	
O=C(c1c(Cl)cccc1Cl)N1CCN(c2cccc3[nH]ccc23)CC1		18.3 µM (active)
CC[C@]12c3[nH]c4ccc(Cl)cc4c3CCN1C(=O)[C@@H](CC(=O)NCCCOC)C[C@@H]2C(=O)N1CCN(C(=O)C2CC2)CC1	-3.04% (inactive)	
COc1ccc(CCN(C)C(=O)C23CC4CC(CC(Cl)(C4)C2)C3)cc1OC	-13.6% (inactive)	
COc1cc(OC)c(C(=O)OC(C)C(=O)Nc2cc(C(F)(F)F)ccc2Cl)cc1OC (stereo unspecified)		14.6 µM (active)
COc1ccc(C(=O)OCC(=O)c2cc(C)n(CC3CCCO3)c2C)cc1[N+](=O)[O-] (stereo unspecified)	-8.41% (inactive)	
COc1ccc(OC)c(C(=O)CSc2nnc(-c3cccs3)o2)c1	25.4% (inactive)	
COc1ccc(CCC(=O)N2CCN(S(=O)(=O)c3ccc(OC)cc3)CC2)cc1	-5.8% (inactive)	
CCN(C[C@H]1N[C@@](CC)(C(=O)OC)[C@H]2C(=O)N(C)C(=O)[C@@H]12)C(=O)Nc1ccc(F)cc1	17.4% (inactive)	
CCOc1ccc(OCC)c(NC(=O)CN(C)S(=O)(=O)c2cccc3nsnc23)c1		16.4 µM (active)
Cc1nc2cc(C(F)(F)F)ccc2n1CCNc1nc(-c2cc(Cl)c(N)c(Cl)c2)cs1	-16% (inactive)	
C#CCOCCOCCOCCNc1nc(N2CCN(C(=O)[C@H](CO)n3cc([C@@H](N)C(C)C)nn3)CC2)nc(N2CCN(C(=O)[C@H](CCC(=O)O)n3cc([C@@H](N)[C@H](C)CC)nn3)CC2)n1	3.33% (inactive)	
CC(C)[C@H](NC(=O)N1CCn2c1nc1ccccc12)C(=O)NCCc1ccccc1	6.27% (inactive)	
Cc1ccc(/C=C2/SC(=S)N(CCC(=O)NCCCN3CCOCC3)C2=O)cc1	3.39% (inactive)	
CCc1noc(C)c1C(=O)Nc1nc2ccc(OC)cc2s1	8.8% (inactive)	
O=C(NCc1cccs1)C1CCN(S(=O)(=O)c2ccc(Cl)cc2)CC1	8.41% (inactive)	
CCOc1ccc(NC(=O)CSc2nc3c(c(=O)n2-c2ccccc2OC)SCC3)cc1	-1.1% (inactive)	

Source: PubChem BioAssay AID504467 (National Center for Advancing Translational Sciences (NCATS), 2011)
